Data reported in PubChem BioAssay AID1159580 (chemical genetic matrix, 2015).
The campaign covered roughly 5,500 compounds. About 2,000 (36%) were called active. Inconclusive results (about 18%) are left out. Cut-off read from the data, not from the text of the source: active = normalized growth mostly below about 0.91 (no sharp cut-off); inconclusive = no clear call, values can overlap the other calls; inactive = mostly above about 0.92. This is one part of the list.

Test: chemical genetic growth profiling, strain panel (AID 1159580);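 note: tested at 20 µM; growth read once vehicle control cultures reached saturation at 30 °C; 1 = growth at the plate median or of vehicle wells; lower values mean less growth of the strain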
Settings: growth OD

Measured: normalized growth

C[C@H]1CC2C([C@@H](O)C[C@@]3(C)C2CC[C@]3(O)C(=O)CO)[C@@]2(C)C=CC(=O)C=C12 (some centres not stated)
inactive: S. cerevisiae deletion strains, locus YJR075W, strain HOC1, active compounds read low 1.01 | S. cerevisiae deletion strains, locus YKL009W, strain mrt4, active compounds read low 0.997 | S. cerevisiae deletion strains, locus YKL068W, active compounds read low 0.999 | S. cerevisiae deletion strains, locus YKL085W, strain MDH1 (second series), active compounds read low 1 | S. cerevisiae deletion strains, locus YKL085W, strain MDH1, active compounds read low 1 | S. cerevisiae deletion strains, locus YKL160W, strain elf1, active compounds read low 0.975 | S. cerevisiae deletion strains, locus YKL190W, strain CNB1, active compounds read low 0.995 | S. cerevisiae deletion strains, locus YKR001C, strain vps1, active compounds read low 1.02 | S. cerevisiae deletion strains, locus YKR026C, strain gcn3, active compounds read low 0.999 | S. cerevisiae deletion strains, locus YKR091W, strain srl3, active compounds read low 1.01 | S. cerevisiae deletion strains, locus YLL001W, strain dnm1, active compounds read low 0.96 | S. cerevisiae deletion strains, locus YLL026W, active compounds read low 0.982 | S. cerevisiae deletion strains, locus YLL041C, strain sdh2, active compounds read low 1.01 | S. cerevisiae deletion strains, locus YLR027C, strain aat2, active compounds read low 0.985 | S. cerevisiae deletion strains, locus YLR039C, strain RIC1, active compounds read low 0.982 | S. cerevisiae deletion strains, locus YLR058C, strain SHM2, active compounds read low 0.999 | S. cerevisiae deletion strains, locus YLR102C, strain apc9, active compounds read low 1.02 | S. cerevisiae deletion strains, locus YLR113W, strain HOG1, active compounds read low 1.03 | S. cerevisiae deletion strains, locus YLR221C, strain rsa3, active compounds read low 1.01 | S. cerevisiae deletion strains, locus YLR258W, strain gsy2, active compounds read low 1.01 | S. cerevisiae deletion strains, locus YLR262C, strain YPT6 (second series), active compounds read low 0.968 | S. cerevisiae deletion strains, locus YLR262C, strain YPT6, active compounds read low 0.996 | S. cerevisiae deletion strains, locus YLR268W, strain sec22, active compounds read low 1.07 | S. cerevisiae deletion strains, locus YLR320W, strain mms22, active compounds read low 0.989 | S. cerevisiae deletion strains, locus YLR330W, strain CHS5, active compounds read low 0.999 | S. cerevisiae deletion strains, locus YLR342W, strain FKS1 (second series), active compounds read low 1.01 | S. cerevisiae deletion strains, locus YLR342W, strain FKS1, active compounds read low 0.985 | S. cerevisiae deletion strains, locus YLR357W, strain rsc2, active compounds read low 0.996 | S. cerevisiae deletion strains, locus YLR370C, strain arc18, active compounds read low 0.992 | S. cerevisiae deletion strains, locus YLR371W, strain rom2, active compounds read low 1.01 | S. cerevisiae deletion strains, locus YLR384C, strain iki3, active compounds read low 0.996 | S. cerevisiae deletion strains, locus YLR418C, strain cdc73, active compounds read low 1.01 | S. cerevisiae deletion strains, locus YML016C, strain PPZ1, active compounds read low 1.01 | S. cerevisiae deletion strains, locus YML032C, strain rad52, active compounds read low 1.04 | S. cerevisiae deletion strains, locus YML120C, strain ndi1, active compounds read low 0.973 | S. cerevisiae deletion strains, locus YML124C, strain tub3, active compounds read low 1.01 | S. cerevisiae deletion strains, locus YMR058W, strain fet3, active compounds read low 0.994 | S. cerevisiae deletion strains, locus YMR078C, strain ctf18, active compounds read low 1.01 | S. cerevisiae deletion strains, locus YMR125W, strain sto1, active compounds read low 1.01 | S. cerevisiae deletion strains, locus YMR129W, active compounds read low 1 | S. cerevisiae deletion strains, locus YMR205C, strain PFK2, active compounds read low 0.993 | S. cerevisiae deletion strains, locus YMR223W, strain ubp8, active compounds read low 0.986 | S. cerevisiae deletion strains, locus YMR231W, strain pep5, active compounds read low 0.991 | S. cerevisiae deletion strains, locus YMR263W, strain SAP30, active compounds read low 1 | S. cerevisiae deletion strains, locus YMR307W, strain GAS1, active compounds read low 1 | S. cerevisiae deletion strains, locus YNL067W, strain RPL9B, active compounds read low 1.03 | S. cerevisiae deletion strains, locus YNL071W, strain lat1, active compounds read low 1 | S. cerevisiae deletion strains, locus YNL128W, strain TEP1, active compounds read low 0.982 | S. cerevisiae deletion strains, locus YNL153C, strain GIM3, active compounds read low 1.01 | S. cerevisiae deletion strains, locus YNL183C, strain NPR1, active compounds read low 0.994 | S. cerevisiae deletion strains, locus YNL209W, strain ssb2, active compounds read low 1.02 | S. cerevisiae deletion strains, locus YNL233W, strain BNI4, active compounds read low 1.01 | S. cerevisiae deletion strains, locus YNL248C, strain rpa49, active compounds read low 1.01 | S. cerevisiae deletion strains, locus YNL250W, strain rad50, active compounds read low 1.01 | S. cerevisiae deletion strains, locus YNL271C, strain bni1, active compounds read low 1.01 | S. cerevisiae deletion strains, locus YNL298W, strain CLA4, active compounds read low 1.01 | S. cerevisiae deletion strains, locus YNL307C, strain MCK1, active compounds read low 1.02 | S. cerevisiae deletion strains, locus YNL322C, strain KRE1 (second series), active compounds read low 1 | S. cerevisiae deletion strains, locus YNL322C, strain KRE1, active compounds read low 0.992 | S. cerevisiae deletion strains, locus YNR049C, strain mso1, active compounds read low 1 | S. cerevisiae deletion strains, locus YNR052C, strain pop2, active compounds read low 1.02 | S. cerevisiae deletion strains, locus YOL006C, strain TOP1, active compounds read low 1.04 | S. cerevisiae deletion strains, locus YOL012C, strain htz1 1.61 | S. cerevisiae deletion strains, locus YOL147C, strain pex11, active compounds read low 1.01 | S. cerevisiae deletion strains, locus YOR001W, strain rrp6, active compounds read low 0.966 | S. cerevisiae deletion strains, locus YOR061W, strain CKA2, active compounds read low 1 | S. cerevisiae deletion strains, locus YOR069W, strain VPS5, active compounds read low 1 | S. cerevisiae deletion strains, locus YOR070C, strain gyp1, active compounds read low 1 | S. cerevisiae deletion strains, locus YOR080W, strain dia2, active compounds read low 0.986 | S. cerevisiae deletion strains, locus YOR083W, strain WHI5, active compounds read low 0.959 | S. cerevisiae deletion strains, locus YOR106W, strain vam3, active compounds read low 0.987 | S. cerevisiae deletion strains, locus YOR136W, strain idh2, active compounds read low 1.01 | S. cerevisiae deletion strains, locus YOR144C, strain elg1, active compounds read low 1.01 | S. cerevisiae deletion strains, locus YOR184W, strain ser1, active compounds read low 1 | S. cerevisiae deletion strains, locus YOR231W, strain MKK1, active compounds read low 1.02 | S. cerevisiae deletion strains, locus YOR265W, strain rbl2, active compounds read low 0.995 | S. cerevisiae deletion strains, locus YOR270C, strain vph1, active compounds read low 1.02 | S. cerevisiae deletion strains, locus YOR290C, strain snf2, active compounds read low 1 | S. cerevisiae deletion strains, locus YOR316C, strain cot1, active compounds read low 1.01 | S. cerevisiae deletion strains, locus YPL051W, strain arl3, active compounds read low 0.988 | S. cerevisiae deletion strains, locus YPL055C, strain LGE1, active compounds read low 0.982 | S. cerevisiae deletion strains, locus YPL078C, strain atp4, active compounds read low 0.959 | S. cerevisiae deletion strains, locus YPL106C, strain sse1, active compounds read low 1.02 | S. cerevisiae deletion strains, locus YPL240C, strain hsp82, active compounds read low 1.01 | S. cerevisiae deletion strains, locus YPL241C, strain CIN2, active compounds read low 0.996 | S. cerevisiae deletion strains, locus YPL256C, strain CLN2, active compounds read low 1.1 | S. cerevisiae deletion strains, locus YPR119W, strain clb2, active compounds read low 1.01 | S. cerevisiae deletion strains, locus YPR141C, strain kar3, active compounds read low 1.01 | S. cerevisiae deletion strains, locus YPR163C, strain tif3, active compounds read low 1.02 | S. cerevisiae deletion strains, locus YPR167C, strain met16, active compounds read low 1.01 | S. cerevisiae deletion strains, strain wtn01, active compounds read low 1.03 | S. cerevisiae strains, strain wild type, active compounds read low 0.998
